The list is not random: actives were taken first. Their share in the collection is about 2.5%.
CASP6 VEID inh: inhibitors of human caspase-6; P55212; 350,000 tested, 0.53% active; purified caspase-6, Z-VEID-R110 cleavage fluorescence; inhibition, % at 12.5 µM;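 active = mean inhibition across replicates at least about 35%, with every replicate also reaching that limit, limit read from the data; inconclusive = only one of the two criteria met; inactive = neither criterion met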;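 also: 0% = median of neutral control wells and 100% = no fluorescence left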
AF4-AF9 inh: inhibitors of human MLL-AF4/AF9 interaction | AlphaScreen, biotin-AF4 peptide binding to FLAG-AF9 | 350,000 tested, 0.47% active | P42568 | inhibition, % at 10 µM | AID 651704;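 active = every replicate reaching a set inhibition limit, whatever the replicate mean, cut at about 25% in these data; inconclusive = mean inhibition reaches that limit but some replicates miss it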;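 also: 0% = plate neutral control median and 100% = total signal loss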
Target sequence (P42568 whole entry, looked up): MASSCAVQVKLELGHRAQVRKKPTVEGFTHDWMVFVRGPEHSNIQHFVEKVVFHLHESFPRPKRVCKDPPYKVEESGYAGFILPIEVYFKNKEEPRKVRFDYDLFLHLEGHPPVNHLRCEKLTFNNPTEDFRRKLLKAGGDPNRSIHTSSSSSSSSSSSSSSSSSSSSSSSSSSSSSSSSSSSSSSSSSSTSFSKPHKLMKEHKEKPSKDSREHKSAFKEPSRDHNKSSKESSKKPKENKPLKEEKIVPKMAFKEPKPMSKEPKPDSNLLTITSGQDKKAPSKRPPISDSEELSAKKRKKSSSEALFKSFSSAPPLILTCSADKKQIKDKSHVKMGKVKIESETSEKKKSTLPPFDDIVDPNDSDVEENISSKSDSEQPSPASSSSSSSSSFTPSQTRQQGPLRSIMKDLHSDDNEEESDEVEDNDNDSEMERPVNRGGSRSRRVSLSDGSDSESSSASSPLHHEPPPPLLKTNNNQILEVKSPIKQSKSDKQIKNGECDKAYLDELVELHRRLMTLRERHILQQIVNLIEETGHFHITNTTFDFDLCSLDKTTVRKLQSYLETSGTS
RAD52 inh: RAD52 (human) annealing inhibition; P43351; recombinant RAD52 DNA annealing, FRET fluorescence; AID 651710; inhibition, % at 18.7 µM; 360,000 tested, 0.46% active;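 active = every replicate showing at least 50% inhibition; inconclusive = mean inhibition at least 50% but not in every replicate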
rRNA inh HTS: selective bacterial rRNA inhibition in E. coli | E. coli WT GFP vs humanized-ribosome RFP mutants, fluorescence, 24 h; stronger effect = lower value; DMSO median 0, no signal -100 | GFP signal change (wild-type ribosome), % (no concentration beside the values) | 350,000 tested, 1.6% active;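 active = significant combined selectivity score with lowered wild-type GFP, culture density cut under 30%, mutant RFP and density less affected; inactive = any of these conditions unmet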
NSD2 HMT inh: blocks human histone methyltransferase NSD2; O96028; NSD2 peptide methylation, AlphaScreen, 120 min; inhibition, % at 12.5 µM; 310,000 tested, 0.54% active; AID 743445; in the data active = inhibition above about 50%
Numbers without * were called inactive; i = inactive; u = inconclusive; x = no result given; ! = not confirmed by another sample.

SMILES | CASP6 VEID inh | AF4-AF9 inh | RAD52 inh | rRNA inh HTS | NSD2 HMT inh
COc1ccc(NP(=O)(Oc2cccc(C)c2)Oc2cccc(C)c2)cc1OC | 2 | -1 | 2 | -18* | 1
C/C(=N\NC(=O)c1ccccc1O)c1c(O)n(C2CCCCC2)c(=O)[nH]c1=O | 4 | 0 | -23 | -18* | 8
COC(=O)[C@H]1[C@H](CO)[C@H]2Cn3c(ccc(-c4cccc(OC)c4)c3=O)[C@@H]1N2C(=O)c1cnccn1 | 2 | 0 | 1 | -1 | x
O=C(Cc1cccnc1)N1CCCCN2[C@H](CO)[C@@H](c3ccc(/C=C/c4ccccc4)cc3)[C@H]2C1 | -1 | 27* | -25 | -59 | x
CN1C2CN(CC(F)(F)F)CC1C2c1ccc(Br)cc1 (stereo unspecified) | x | x | x | 2 | x
CC(C)(O)C(=O)Nc1ccc([N+](=O)[O-])c(C(F)(F)F)c1 | -5 | x | 1 | 3 | x
O=C(O)[C@H]1[C@H](CO)[C@H]2Cn3c(ccc(C4=CCCC4)c3=O)[C@@H]1N2C(=O)Cc1ccccn1 | 2 | -6 | -20 | 2 | x
O=C(Cc1ccccc1)N1CC2(C1)[C@H](c1ccccc1)[C@@H](CO)N2Cc1cccc(F)c1 | -1 | 2 | -27 | -5 | x
CCC(CO)NC(=O)C1C=C2c3cccc4[nH]cc(c34)CC2N(C)C1 (stereo unspecified) | 48* | u | -19 | -36 | x
C/C(=N\NC(=O)c1ccccc1)c1c(O)n(C2CCCCC2)c(=O)[nH]c1=O | 1 | -6 | -12 | 3 | -1
O=C(Cc1ccncc1)N1CCCCN2[C@H](CO)[C@@H](c3ccc(C#Cc4ccccc4F)cc3)[C@H]2C1 | 2 | 0 | -182 | -33 | x
O=C1NC(=O)N(Cc2ccco2)C(=O)/C1=C/C=C/c1ccco1 | 88* | -6 | -158 | 2 | x
O=c1[nH]c(=O)n(Cc2ccco2)c(O)c1C=NC1CCN(Cc2ccccc2)CC1 | -3 | 48* | -11 | -22 | 4
Cc1ccc(C2(O)CN3CCC2CC3)cc1 (stereo unspecified) | 1 | -2 | -2 | 2 | -1
O=C(COC(=O)Cc1ccccc1)Nc1cc(S(=O)(=O)N2CCCCC2)ccc1Cl | 71* | 2 | -12 | 0 | 0
CN(C)c1ccc(/C=C/[N+](=O)[O-])cc1 | 2 | -3 | -25 | -18* | 2
CC[C@@H](CO)NC(=O)[C@@H]1C=C2c3cccc4c3c(cn4C)C[C@H]2N(C)C1 | 73* | 12 | -280 | 1 | x
CCOC(=O)N1CCC(NC(=O)CCc2nc(C3=CCN(C)CC3)no2)CC1 | -2 | 33* | -5 | 9 | 8
O=C1NC(=O)C2(CCCc3ccc(N(CCCl)CCCl)cc32)N1 (stereo unspecified) | 3 | 7 | 2 | 7 | 2
O=C(Cc1ccccn1)N1CCCCN2[C@@H](CO)[C@H](c3ccc(C#Cc4ccccc4)cc3)[C@@H]2C1 | -4 | -6 | -18 | -55 | x
COc1ccc(Cc2nccc3cc(OC)c(OC)cc23)cc1OC | 54* | -6 | 14 | 0 | x
CN1CC[C@@]2(C)c3cc(O)ccc3N(C)[C@@H]12 | 17 | u | 69*! | -4 | x
C/C(=N\NC(=O)c1ccccc1Cl)c1c(O)n(C2CCCCC2)c(=O)[nH]c1=O | 3 | 0 | -7 | -32* | 1
CC(=O)N1C[C@@H]2C(c3ccc(Br)cc3)[C@H](C1)N2CC1CC1 (stereo partly specified) | x | x | x | -2 | x
O=C1NC(=O)N(Cc2ccc(F)cc2)C(=O)/C1=C\c1ccoc1 | 47* | 1 | i | 25 | 10
SMILES | CASP6 VEID inh | AF4-AF9 inh | RAD52 inh | rRNA inh HTS | NSD2 HMT inh
O=[N+]([O-])c1ccccc1Cl | -4 | x | -5 | 3 | x
COCCNC(=O)c1c(N)n(CCC(C)C)c2nc3ccccc3nc12 | x | x | x | x | -55
CC1CN1c1cc2c(c3c1ccn3C)C1CCC2C1 (stereo unspecified) | 4 | 40* | 3 | x | x
Cc1cccc(S(=O)(=O)N2[C@@H]3c4ccc(-c5ccc(F)cc5)c(=O)n4C[C@H]2[C@H](CO)[C@H]3C(=O)O)c1 | x | 0 | x | 0 | x
Cc1ccccc1-c1ccc([C@@H]2[C@H]3CN(C(=O)Cc4ccccn4)CCCCN3[C@H]2CO)cc1 | 1 | -5 | -11 | 2 | x
COC(=O)[C@@H]1[C@@H](CO)[C@@H]2Cn3c(ccc(-c4ccccc4F)c3=O)[C@H]1N2 | -3 | -5 | -17 | 2 | x
COc1cc2c(cc1OC)CN(c1ccc([N+](=O)[O-])c(C(F)(F)F)c1)CC2 | -1 | 3 | -3 | -19* | -2
C[n+]1c2ccccc2nc2ccc(NCCO)cc21 | 83* | 6 | -38 | -1 | 101*
COC(=O)[C@H]1[C@H](CO)[C@H]2Cn3c(ccc(-c4ccc(OC)cc4)c3=O)[C@@H]1N2C(=O)c1ccccc1F | 0 | -17 | 8 | -1 | x
CC1[C@H]2Cc3ccc(O)cc3[C@]1(C)CCN2C (stereo partly specified) | -2 | x | -7 | 8 | x
C=Cc1cc(OC)c2c(c1)c(=O)oc1c2cc(OC)c2c(O)ccc(C3OC(C)C(O)C(C)(O)C3O)c21 (stereo unspecified) | 53* | -4 | 23 | 13 | x
CN1C(=O)/C(=C/C=C/c2ccco2)C(=O)NC1=S | 76* | -2 | i | 16 | x
O=C1NC(=O)N(c2ccccc2)C(=O)/C1=C/C=C/c1ccco1 | 21 | 4 | -128 | 10 | x
CC[C@@H](CO)NC(=O)[C@@H]1C=C2c3cccc4[nH]cc(c34)C[C@H]2N(C)C1 | 62* | u | -87 | x | x
O=C(COC(=O)c1cccc(O)c1)Nc1ccc(Cl)cc1C(=O)c1ccccc1 | 2 | 0 | 1 | -23* | 2
O=C1NC(=O)N(Cc2ccccc2)C(=O)/C1=C\C=C\c1ccco1 | 60* | 0 | -144 | 4 | 42
COc1ccc(C#Cc2ccc([C@@H]3[C@H](CO)N4CCCCN(C(=O)Cc5ccncc5)C[C@@H]34)cc2)cc1 | 0 | 0 | -69 | 5 | x
Cc1ccc(N2C(=O)NC(=O)/C(=C\C=C\c3ccco3)C2=O)cc1C | 38* | 0 | -85 | 7 | 65*
CN1CCN(c2ccc([N+](=O)[O-])c3no[n+]([O-])c23)CC1 | 15 | 2 | i | -8 | 97*
COC(=O)[C@H]1[C@H](CO)[C@H]2Cn3c(ccc(-c4ccc(F)cc4)c3=O)[C@@H]1N2C(C)=O | -5 | -2 | 5 | 1 | x
Cc1cc(/C=C2\C(=O)NC(=O)N(c3cccc(F)c3)C2=O)c(C)n1-c1ccc(C(=O)O)c(Cl)c1 | 24 | -3 | -85 | 4 | 9
CNc1ccc2nc3ccccc3[n+](C)c2c1 | 95* | 9 | -130 | -13 | 81*
O=C(Cc1ccccc1)N1CCCCN2[C@H](CO)[C@@H](c3ccc(C#Cc4ccccc4)cc3)[C@@H]2C1 | 1 | -6 | -14 | -1 | x
CCN(CC)P(=O)(Oc1ccccc1)Oc1ccccc1 | 3 | -1 | -15 | -32* | -7
C[C@@H]1CN([C@@H](C)CO)C(=O)c2c(c3ccccc3n2C)-c2ccccc2CO[C@H]1CN(C)C(=O)Oc1ccccc1 | -1 | 11 | -8 | -4 | x
